# MARV entry inh – blocks Marburg virus binding to or entry into cells; actives 1.8% (n = 300,000); AID 540276; Marburg virus pseudotyped entry inhibition, cell reporter; Potency, µM (top dose mostly 37.8 µM), without a hit: at the top dose activity change, negative = inhibition, hits mostly inhibitors; calls by dose curve; tested in HEK293 cells
# FMDV inh – antivirals against foot and mouth disease virus; actives 1.2% (n = 410,000); AID 1159524; FMDV antiviral cell-based qHTS; Potency, µM (titrated, usually from 57.9 µM), inactives show at the highest dose activity change, negative = inhibition, hits mostly inhibitors; calls by dose curve; tested in HEK293T cells; also: read-out not given here; nearly all actives have a fitted effect of over 45% in size
# Sm TGR inh – inhibitors of Schistosoma mansoni thioredoxin glutathione reductase. Q962Y6. purified TGR, DTNB reduction, TNB absorbance 405 nm. Potency, µM (doses to about 114 µM), without a hit: at the top dose activity change, negative = inhibition, most hits filed as inhibitors. actives 3% (n = 360,000). AID 485364; also: nearly all actives have a fitted effect of over 60% in size
#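 Kinetic colorimetric format: TGR-catalysed, NADPH-driven DTNB reduction monitored via TNB absorbance. Enzyme dispensed at 20 nM; compound exposure 15 min at room temperature before reaction start.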
# RE007 growth inh – less growth of the S. pombe RE007 Vpr strain; Potency, µM (series often up to 92.2 µM), inactives show at the top dose activity change, negative = less growth, hits mostly inhibitors; AID 651644; actives 0.21% (n = 360,000); S. pombe RE007 Vpr strain, BacTiter-Glo ATP luminescence, 24 h; active = well fitted falling curve with a large enough effect; inconclusive = small, poorly fitted or top-dose-only effect; inactive = no such curve, though single readings can be large or run the other way; also: nearly all actives have a fitted effect of over 50% in size
#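 Fission yeast strain RE007, carrying one chromosomally integrated HIV-1 vpr copy, was seeded at OD 0.01 in PMG+AL medium with 23 nL pinned compound. After 24 h at 30 °C and 99% humidity, viability was read by BacTiter-Glo luminescence.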
# LASV entry inh – Lassa virus entry inhibition | Lassa virus pseudotype entry inhibition, cell reporter | Potency, µM (series often up to 37.9 µM), for inactives: top-dose activity change, negative = inhibition, most hits filed as inhibitors | actives 1.2% (n = 300,000) | AID 540256; calls by dose curve; tested in HEK293 cells; also: nearly all actives have a fitted effect of over 50% in size
# HCV inh – HCV inhibition | Huh7.5.1 HCVcc-Cre infection, luciferase reporter, 44 h | Potency, µM (titrated, usually from 41.8 µM), for inactives: at the top dose activity change, negative = inhibition, hits mostly inhibitors | actives 3.4% (n = 340,000) | AID 651820
#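 Infectious HCVcc-Cre (~0.5 moi) was added to cells just after compound, with cells seeded 4 h earlier at 1,000 per well. Luciferase activity after 44 h culture reported infection; substrate was incubated 15 min at room temperature before reading.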
# * hit, by the source's call; ? = inconclusive; . = no result given; [ ] = another dose, or the depositor's remark. Hits are enriched below; roughly 7.2% of the tested compounds scored in any of these assays. Unless noted, calls follow the shape of the dose curve; as a rule, active = well fitted curve in the direction sought with a large enough effect; inconclusive = small, poorly fitted or top-dose-only effect, or another doubt; inactive = no such curve, though single readings can be large; an effect the other way counts as inactive or inconclusive. % is scaled to controls: 0 for no effect and ±100 for the full control effect; potency is read from the fitted curve at half-maximal effect.
SMILES,MARV entry inh,FMDV inh,Sm TGR inh,RE007 growth inh,LASV entry inh,HCV inh
O=C(Nc1ccccc1)c1nc2ccccc2s1,?,-1%,2%,?,11µM*,-21%
COc1ccc(C2Nc3cccc4cccc(c34)N2)cc1Br,-1%[46.1 µM],-28%,25µM*,-1%,-1%,-29%
CC1CCCN(CCCNC(=O)c2ccc3c(c2)N(Cc2ccc(Cl)cc2)C(=O)c2ccccc2S3(=O)=O)C1 (configuration not stated),?,-4%,0%,.,?,.
CCN1CCN(C(=S)Nc2ccc3nc(N4CCN(C)CC4)cc(C)c3c2)CC1,?,-18%,7%,-5%,10µM*,?
CC(C)(C)n1nnnc1C(c1cccnc1)N1CCN(c2ccccc2F)CC1 (configuration not stated),12%,-15%,-24%,-4%,3%,2%
COc1ccc(C(=O)c2cn(Cc3ccc(F)cc3)c3ccc(C)cc3c2=O)cc1,-27%[46.1 µM],-24%,-4%,.,?,.
CC(C)(C)c1ccc(C(=O)Nc2ccc(C(=O)OCc3cc(=O)n4ccsc4n3)cc2)cc1,.,14µM*,-4%,.,-29%[46.1 µM],.
COc1ccc(C(=O)Nc2nc(-c3ccc([N+](=O)[O-])cc3)c(-c3ccccc3)s2)cc1,-5%,?,.,13%,-26%,6.3µM*
O=C(NCc1ccccc1)c1nnc(Cc2cccc(F)c2)o1,.,-2%,-9%,.,-30%[46.1 µM],.
Cc1ccc(C(=O)Nc2ccc(-c3nc4ccccc4o3)cc2)cc1Cl,.,-24%,2%,.,4%[46.1 µM],.
c1ccc(CN(Cc2ccco2)C(c2ccncc2)c2nnnn2C2CCCC2)cc1 (configuration not stated),-26%,.,22µM*,-16%,-28%,4%
O=C(NCCN1CCOCC1)c1cnn(-c2ncc3c(n2)-c2ccccc2CC3)c1C1CC1,.,-2%,.,.,.,.
Cc1nn(-c2ccccc2)c(C)c1Cc1ccc(O)cc1,.,-10%,0%,12%,.,?
CCOc1ccccc1NC(=O)Cn1c(=O)n(C(C)C)c(=O)c2oc3ccccc3c21,.,-9%,28%,.,11%[46.1 µM],.
CN1CCN(C(=O)C2=C[C@H](c3ccc(C(F)(F)F)cc3)C[C@H](OCCCCO)O2)CC1,.,-7%,.,9%,.,8%
O=C(c1ccc(CNS(=O)(=O)c2ccccc2)cc1)N1CCN(Cc2ccccc2)CC1,?,?,-9%,-8%,?,11µM*
Nc1cccc2c1C(=O)N(CCOc1ccccc1F)C2=O,?,-44%,-2%,-13%,2.8µM*,0%
CC(=O)N1CCN(c2ccc(NC(=O)c3ccc4c(c3)OCO4)cc2)CC1,-8%,8%,7%,-9%,3%,10%
C[C@@H](C(=O)NCC1CC1)[C@@H]1C[C@@]1(C)[C@@H](NC(=O)OCc1ccccc1)c1ccccc1,-18%,8%,-13%,-4%,?,0.56µM*
COc1ccc(-c2sc3ccc(OC)cc3c2-c2ccc(O)cc2)cc1,.,?,.,-25%,.,8.9µM*
CCOC(=O)C1=C(C)N=C2c3ccccc3C(=O)C2C1c1ccc(Cl)cc1 (configuration not stated),?,?,-9%,-10%,?,16µM*
S=c1[nH]nc(COc2ccccc2)n1/N=C/c1cccnc1,-7%,2%,-3%,-18%,?,22%
CN(C(Cc1ccc(OS(=O)(=O)c2cccc3cnccc23)cc1)C(=O)N1CCN(c2ccccc2)CC1)S(=O)(=O)c1cccc2cnccc12 (configuration not stated),.,-19%,.,.,.,.
Cc1ccc(NC(=O)c2c(C(=O)Nc3ccccc3)sc3nc(C)cc(=O)n23)c(C)c1,-2%[46.1 µM],-10%,-8%,.,-18%[46.1 µM],.
CCN1C(=NCCc2ccccn2)NC(c2cccc(C(F)(F)F)c2)C(C(=O)OC)=C1C (configuration not stated),-20%[14.2 µM],.,.,.,?,.
SMILES,MARV entry inh,FMDV inh,Sm TGR inh,RE007 growth inh,LASV entry inh,HCV inh
O=C(COc1ccccc1)Nc1cccc(S(=O)(=O)N2CCCC2)c1,3%,-4%,2%,6%,?,-26%
O=C(NNc1c2ccccc2nc2ccccc12)c1ccccc1Cl,.,-17%,-1%,-9%,.,4.5µM*
COc1ccc(-c2cc(C)no2)cc1S(=O)(=O)N1CCN(c2ccccc2F)CC1,.,?,4%,-5%,?,7.1µM*
Cc1ccc(-c2noc(-c3ccc(N4CCCCC4C)c([N+](=O)[O-])c3)n2)cc1 (configuration not stated),7%[46.1 µM],0%,2%,.,17%[46.1 µM],.
O=C(NCc1noc2ccccc12)Nc1ccc(F)cc1F,.,22%,12%,.,?,.
CN(C)CCNC(=O)/C(=C/c1ccc(-c2cccc([N+](=O)[O-])c2)o1)NC(=O)c1ccccc1,?,-29%,4%,-20%,?,10µM*
CC1Cc2cc(S(=O)(=O)CCC(=O)NCc3ccco3)ccc2N1C(=O)C1CC1 (configuration not stated),.,2%,40µM*,-3%,.,-14%
COc1ccc(N=C2S/C(=C\c3ccc(N4CCOCC4)o3)C(=O)N2CCc2c[nH]c3ccccc23)cc1,.,.,13µM*,.,.,.
COc1ccc(C(=O)c2coc3c2C(=O)C(=O)c2ccccc2-3)cc1,?,41%,-25%,40µM*,11µM*,-25%
COc1ccc(-c2nnc(SCC(=O)N(Cc3ccccc3)C(C)(C)C)o2)cc1OC,?,11µM*,-2%,23%,?,?
CCN(CC)C(=O)c1oc2ccc(S(=O)(=O)N3CC(C)CC(C)C3)cc2c1C (configuration not stated),?,-28%,12%,0%,?,3.5µM*
CCOC(=O)CCN1C(=O)[C@H]2[C@H]3[C@H](O)[C@H](O)C/C(=N\OCc4ccccc4)[C@@H]3CC[C@H]2C1=O,-7%[14.2 µM],.,.,.,.,.
COc1cc(/C=C/C(=O)Nc2nc3ccc(S(=O)(=O)N(C)C)cc3s2)cc(OC)c1OC,?,-6%,-5%,-14%,4%,-16%
CC1(C)Oc2ccc3ccc(=O)oc3c2CC1=O,.,-15%,.,.,.,.
O=C(NCc1nnc2n1CCN(Cc1cccc(Cl)c1)CC2)c1cccc(F)c1,.,-1%,.,.,.,.
C[C@@H]1[C@@H](c2ccccc2)Cc2nc3ccccc3nc2C[C@H]1C(=O)N1CCCC1,-15%[14.2 µM],.,.,.,.,.
COc1ccc(NC2CC(=O)N(c3cc([N+](=O)[O-])ccc3C)C2=O)cc1 (configuration not stated),-5%[46.1 µM],-10%,40µM*,12%,-1%,-7%
CCCC[C@H]1CN2[C@@H](CC[C@@H](C)[C@@H]2c2ccc(Br)cc2)C(=O)O1,2%[14.2 µM],.,.,.,.,.
COc1cccc(CC2(CO)CCCN(Cc3ccccc3-c3ccco3)C2)c1 (configuration not stated),-29%[46.1 µM],-30%,50µM*,-18%,-7%,-23%
CN(CCO)c1cc(Sc2nc3ccccc3s2)c2nonc2c1[N+](=O)[O-],?,22µM*,0.32µM*,-2%,?,11µM*

# Screening data from PubChem BioAssay.
